The supplement of paper PMC13380429

System: Vero E6 infected with SARS-CoV-2
Test: inhibition of SARS-CoV-2 cytopathic effect; higher = more antiviral protection, active = above 15
Conditions: 48 h

Measured: inhibition of SARS-CoV-2 cytopathic effect

CC1=C(/C=C/C(=C/C=C/C(C)=C/C(=O)O)c2ccc(C)cc2)C(C)(C)CCC1
inactive: 1 nM 0.94% | 8.33 nM 2.92% | 100 nM 1% | 833.33 nM 1.71% | 10000 nM 6.23%

COc1cc([C@@H]2c3cc4c(cc3[C@@H](O[C@@H]3O[C@@H]5CO[C@@H](c6cccs6)O[C@H]5[C@H](O)[C@H]3O)[C@H]3COC(=O)[C@H]23)OCO4)cc(OC)c1O [teniposide]
inactive: 1 nM 1.37% | 8.33 nM 2.49% | 100 nM 4.69% | 833.33 nM 1.54% | 10000 nM -7.08%

CCCCN(Cc1ccc(C(=O)NO)cc1)C(=O)Nc1ccccc1 [nexturastat-A]
inactive: 1 nM 0.96% | 8.33 nM 0.67% | 100 nM -0.8% | 833.33 nM -3.85% | 10000 nM -13.9%

CSc1cc2c(cc1C(F)(F)F)N(C(=O)Nc1cccnc1)CC2
inactive: 1 nM -0.31% | 8.33 nM -3.61% | 100 nM 1.56% | 833.33 nM 1.75% | 10000 nM 0.95%

CC(C)SC(=N)N [S-isopropylisothiourea]
inactive: 1 nM 1.63% | 8.33 nM 0.91% | 100 nM 3.8% | 833.33 nM 0.88% | 10000 nM 2.04%

C=C1CC/C=C(\C)CC[C@@H]2[C@@H]1CC2(C)C [g-caryophyllene]
inactive: 1 nM 1.74% | 8.33 nM 2.63% | 100 nM -0.6% | 833.33 nM 1.24% | 10000 nM 1.88%

CCCCCCCCCCC(=O)O[C@H]1CC[C@H]2[C@@H]3CCC4=CC(=O)CC[C@]4(C)[C@H]3CC[C@]12C [Testosterone (undecanoate)]
inactive: 1 nM 1.81% | 8.33 nM 0.82% | 100 nM 0.37% | 833.33 nM 0.31% | 10000 nM 0.21%

NC(N)=Nc1nc(CSCC/C(N)=N/S(N)(=O)=O)cs1 [famotidine]
inactive: 1 nM -4.18% | 8.33 nM -3.04% | 100 nM 2.88% | 833.33 nM 4.59% | 10000 nM -0.5%

O=C1CCC[C@@H]2[C@H]3CCC[N+]4([O-])CCC[C@@H](CN12)[C@@H]34 (stereo not given in full) [oxymatrine]
inactive: 1 nM 2.76% | 8.33 nM 1.55% | 100 nM 1.11% | 833.33 nM 0.79% | 10000 nM -1.71%

O=C(NO)c1ccc2[nH]c(=O)c(CCCc3ccccc3)nc2c1
inactive: 1 nM 1.82% | 8.33 nM 3.66% | 100 nM 0.97% | 833.33 nM 1.93% | 10000 nM -2.66%

CC(N)Cc1c[nH]c2ccc(OCc3cccs3)cc12 (stereo not given)
inactive: 1 nM 0.71% | 8.33 nM -0.24% | 100 nM 0.67% | 833.33 nM -1.65% | 10000 nM -3.56%

CN(NC(=O)CC(=O)NN(C)C(=S)c1ccccc1)C(=S)c1ccccc1 [elesclomol]
inactive: 1 nM 1.66% | 8.33 nM 2.35%
active: 100 nM 18% | 833.33 nM 19.7% | 10000 nM 36.4%

Nc1ncnc2c1ncn2[C@@H]1O[C@@H]2COP(=O)(O)O[C@H]2[C@H]1O [cyclic-AMP]
inactive: 1 nM 3.59% | 8.33 nM -0.53% | 100 nM -1.76% | 833.33 nM -5.14% | 10000 nM 0.34%

CC(C)NCC(O)c1ccc([N+](=O)[O-])cc1 (stereo not given) [nifenalol]
inactive: 1 nM -3.06% | 8.33 nM 0.04% | 100 nM -1.08% | 833.33 nM 0.11% | 10000 nM -2.75%

OC(CNCC(O)C1CCc2cc(F)ccc2O1)C1CCc2cc(F)ccc2O1 (stereo not given) [nebivolol]
inactive: 1 nM -8.56% | 8.33 nM -2.57% | 100 nM -0.54% | 833.33 nM -2.81% | 10000 nM -3.97%

CN1C(=O)C(F)=C[C@]2(C)[C@H]3CC[C@]4(C)[C@@H](C(=O)NCc5nc6cccnc6[nH]5)CC[C@H]4[C@@H]3CC[C@@H]12
inactive: 1 nM 0.34% | 8.33 nM -0.43% | 100 nM -0.05% | 833.33 nM 2.35% | 10000 nM 1.08%

CCCOCCn1c(=O)c(N2CCN(CCO)CC2)nc2cnc(-c3ccc(OC)nc3)cc21
inactive: 1 nM 0.37% | 8.33 nM 0.25% | 100 nM -0.91% | 833.33 nM -1.66% | 10000 nM -1.9%

CC[C@@]1(O)C(=O)OCc2c1cc1n(c2=O)Cc2cc3cc(O)ccc3nc2-1 [10-hydroxycamptothecin]
inactive: 1 nM -0.65% | 8.33 nM -0.13% | 100 nM -3.85% | 833.33 nM -12.8% | 10000 nM -13.8%

CCC(CC)COC(=O)[C@H](C)N[P@](=O)(OC[C@H]1O[C@@](C#N)(c2ccc3c(N)ncnn23)[C@H](O)[C@@H]1O)Oc1ccccc1 [Remdesivir]
inactive: 1 nM -0.54% | 8.33 nM 1.32% | 100 nM 1.51% | 833.33 nM 0.56% | 10000 nM 9.79%

CNc1ncnc2c1ncn2[C@@H]1O[C@H](CO)[C@@H](O)[C@H]1O [N6-methyladenosine]
inactive: 1 nM 1.25% | 8.33 nM 1.97% | 100 nM -1.29% | 833.33 nM 0.63% | 10000 nM 2.03%

Cc1c(F)cc(C(=O)NC2CC2)cc1-c1ccc(C(=O)NCC(C)(C)C)cn1 [losmapimod]
inactive: 1 nM 1.3% | 8.33 nM 0.27% | 100 nM -1.7% | 833.33 nM -4.24% | 10000 nM -5.03%

COc1cc2c(NC3CCN(C(C)C)CC3)nc(N3CCC(F)(F)CC3)nc2cc1OCCCN1CCCC1
active: 10000 nM 68.5%
inactive: 1 nM -0.61% | 8.33 nM 0.14% | 100 nM 3.08% | 833.33 nM 0.9%

CC(C)C[C@@H](C(=O)N[C@H](C(=O)OC1CCCC1)c1ccccc1)[C@H](O)C(=O)NO [tosedostat]
inactive: 1 nM 3.34% | 8.33 nM 6.05% | 100 nM -1.49% | 833.33 nM 3.93% | 10000 nM 4.94%

Nc1nc(Nc2ccccc2)nc2c1ncn2[C@@H]1O[C@H](CO)[C@@H](O)[C@H]1O
inactive: 1 nM 2.4% | 8.33 nM 4.07% | 100 nM 1.9% | 833.33 nM 1.06% | 10000 nM -2.77%

CN1CCCN=C1COC(=O)C(O)(c1ccccc1)C1CCCCC1 (stereo not given) [oxyphencyclimine]
inactive: 1 nM 2.48% | 8.33 nM 0.59% | 100 nM 0.28% | 833.33 nM 2.86% | 10000 nM -1.14%

O=C1c2c(O)ccc(O)c2C(=O)c2c(NCCNCCO)ccc(NCCNCCO)c21 [mitoxantrone]
inactive: 1 nM 0.83% | 8.33 nM 0.03% | 100 nM -2.74% | 833.33 nM -4.43% | 10000 nM -11.1%

COc1nc(N)nc2c1ncn2[C@@H]1O[C@H](CO)[C@@H](O)[C@@H]1O [nelarabine]
inactive: 1 nM -1.29% | 8.33 nM -1.48% | 100 nM -0.71% | 833.33 nM -0.9% | 10000 nM 1.12%

CCCC(=O)O [sodium-butyrate]
inactive: 1 nM -1.28% | 8.33 nM -0.1% | 100 nM 1.57% | 833.33 nM -0.53% | 10000 nM 0.24%

CC(=O)[O-].CC(=O)[O-].N.NC1CCCCC1.[Cl-].[Cl-].[Pt+4] [satraplatin]
inactive: 1 nM 3.89% | 8.33 nM -0.13% | 100 nM 2.26% | 833.33 nM 1.69%
active: 10000 nM 23.8%

COc1ccnc2[nH]cc(C(=O)C(=O)N3CCN(C(=O)c4ccccc4)C[C@H]3C)c12
inactive: 1 nM 1.91% | 8.33 nM -1.88% | 100 nM -0.3% | 833.33 nM 0.28% | 10000 nM 1.74%

CNCCc1ccc(O)c(O)c1 [deoxyepinephrine]
inactive: 1 nM -0.96% | 8.33 nM 2.29% | 100 nM 2.18% | 833.33 nM -0.04% | 10000 nM -0.83%

Nc1cccc2c1C(=O)N(C1CCC(=O)NC1=O)C2=O (stereo not given) [pomalidomide]
inactive: 1 nM 1.4% | 8.33 nM -0.68% | 100 nM 2.15% | 833.33 nM 0.83% | 10000 nM 2.41%

O=C(O)CCCc1ccc(N(CCCl)CCCl)cc1 [chlorambucil]
inactive: 1 nM -0.23% | 8.33 nM 0.88% | 100 nM -0.7% | 833.33 nM -1.67% | 10000 nM -0.16%

CN1c2c([nH]c(N)nc2=O)NC[C@@H]1CNc1ccc(C(=O)N[C@@H](CCC(=O)O)C(=O)O)cc1 [metafolin]
inactive: 1 nM 4.85% | 8.33 nM 2.72% | 100 nM 1.95% | 833.33 nM 0.81% | 10000 nM 2.93%

CC1(C)S[C@@H]2[C@H](NC(=O)[C@H](C(=O)O)c3ccsc3)C(=O)N2[C@H]1C(=O)O [ticarcillin]
inactive: 1 nM -0.59% | 8.33 nM -1.04% | 100 nM -1.79% | 833.33 nM 0.92% | 10000 nM -2.66%

CCN(CC)Cc1ccc(C(=O)N(CCc2ccccc2OC)[C@@H]2CCNC2)cc1
inactive: 1 nM -1.07% | 8.33 nM -4.2% | 100 nM -1.66% | 833.33 nM -1.07% | 10000 nM -1.55%

CCC(O)(CC(N)=O)c1ccccc1 (stereo not given) [3-hydroxy-3-phenylpentanamide]
inactive: 1 nM 1.46% | 8.33 nM 0.49% | 100 nM -0.1% | 833.33 nM -10.4% | 10000 nM 0.22%

C1N2CN3CN1CN(C2)C3 [methenamine]
inactive: 1 nM -3.74% | 8.33 nM 0.58% | 100 nM -1.64% | 833.33 nM -0.2% | 10000 nM -1.08%

Nc1ncnc2c1ncn2[C@@H]1O[C@H](COP(=O)(O)OP(=O)(O)OP(=O)(O)O)[C@@H](O)[C@H]1O
inactive: 1 nM -0.89% | 8.33 nM -1.33% | 100 nM -0.6% | 833.33 nM 2.57% | 10000 nM 2.48%
